# ELG1 genotox = qHTS screen for small molecules that induce genotoxicity in human embryonic kidney (HEK293T) cells expressing luciferase-tagged ELG1 | HEK293T ELG1-luciferase reporter, luminescence, 16 h | Potency, µM (highest dose often 46 µM), without a hit: at the highest dose activity change, positive = activation, usual class: activators | 330,000 compounds, 1.3% hits | AID 504466, 2011; also: % of control where 0% means no effect; nearly all actives have a fitted effect of over 60% in size
#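 Screening used a luciferase reporter fused to human ELG1 in HEK293T cells. Luminescence was read on a CCD plate imager after 16 hr exposure and 30 min ONE-Glo incubation.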
# SMN2 splice enh = qHTS Assay for Enhancers of SMN2 Splice Variant Expression | 210,000 compounds, 2.8% hits | HEK293 SMN2-luciferase splicing reporter, luminescence, 30-36 h | Potency, µM (highest dose often 46.1 µM), without a hit: at the top dose activity change, positive = activation, actives largely listed as activators; also: % of control where 0% means no effect; nearly all actives have a fitted effect of over 55% in size
#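 qHTS luciferase splicing reporter: luminescence rises when SMN2 exon 7 is included in transfected HEK293 cells. Compound exposure lasted 30-36 h at 37C, with 4.5 mM final sodium butyrate as control, followed by a ONE-Glo read.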
# KinaseGlo FLuc = Counterscreen for Luciferase (Kinase-Glo TM) Inhibition; Kinase-Glo luciferase, ATP luminescence, 8 min; 200,000 compounds, 0.28% hits; Potency, µM (highest dose often 38.3 µM), for the others: at the top dose activity change, negative = inhibition, usual class: inhibitors; Luciferin 4-monooxygenase (Photuris pensylvanica), Q27757; also: % is scaled to controls: 0 for no effect and ±100 for the full control effect; nearly all actives have a fitted effect of over 60% in size
#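 Inhibition of Kinase-Glo luciferase light generation was assessed at 10 uM ATP in pH 7.2 imidazole buffer, with luminescence measured after eight minutes at ambient temperature.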
# FLuc modulator = qHTS profiling assay for firefly luciferase inhibitor/activator using purifed enzyme and Km concentrations of substrates (counterscreen for miR-21 project); 360,000 compounds, 6.9% hits; AID 588342, 2011; Luciferin 4-monooxygenase (Photinus pyralis), P08659; purified FLuc, Km substrates, luminescence inhibition; Potency, µM (series often up to 57.5 µM), for the others: at the highest dose activity change, negative = inhibition, actives largely listed as inhibitors;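 also: plate controls were vehicle for no effect and reference inhibitor for full effect; nearly all actives have a fitted effect of over 55% in size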
# Target sequence (P08659 whole entry, looked up): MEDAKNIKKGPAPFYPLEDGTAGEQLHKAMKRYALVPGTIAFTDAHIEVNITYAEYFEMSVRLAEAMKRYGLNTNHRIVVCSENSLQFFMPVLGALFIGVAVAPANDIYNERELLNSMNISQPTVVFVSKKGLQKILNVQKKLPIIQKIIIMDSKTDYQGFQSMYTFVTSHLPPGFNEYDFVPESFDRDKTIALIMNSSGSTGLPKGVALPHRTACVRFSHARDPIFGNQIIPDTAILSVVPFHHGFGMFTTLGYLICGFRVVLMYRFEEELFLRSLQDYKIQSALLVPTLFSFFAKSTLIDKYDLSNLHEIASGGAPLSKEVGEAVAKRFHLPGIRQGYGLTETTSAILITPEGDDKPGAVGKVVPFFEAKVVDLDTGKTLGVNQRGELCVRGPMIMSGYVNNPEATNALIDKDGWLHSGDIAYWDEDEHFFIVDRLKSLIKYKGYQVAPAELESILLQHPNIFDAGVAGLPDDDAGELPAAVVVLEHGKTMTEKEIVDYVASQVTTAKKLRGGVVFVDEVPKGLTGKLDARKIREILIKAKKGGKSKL
#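 Purified P. pyralis luciferase, 10 nM final, with Km-level 10 uM D-luciferin and 10 uM ATP in 50 mM Tris acetate pH 7.5, 10 mM Mg acetate, 0.01% Tween-20, 0.05% BSA; 6-point qHTS titration about 60 µM downward; luminescence read.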
# NPC1 promoter act = qHTS Assay for NPC1 Promoter Activators; Potency, µM (top dose mostly 9.22 µM), for inactives: at the top dose activation, usual class: activators; 320,000 compounds, 2.4% hits; Huh7 NPC1 promoter luciferase reporter, 24 h; also: % of control where 0% means no effect; nearly all actives have a fitted effect of over 60% in size
#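 In 1536-well qHTS, Huh7 cells harboring an NPC1 promoter–luciferase construct received compound for 24 h; activation was quantified by luminescence following luciferase reagent addition.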
# Rab9 prom act = qHTS Assay for Rab9 Promoter Activators. Potency, µM (highest dose often 9.22 µM), without a hit: top-dose activation, negative = inhibition, hits mostly activators. 320,000 compounds, 2.8% hits. Huh7 Rab9 promoter-luciferase reporter, luminescence, 24 h; also: % of control where 0% means no effect; nearly all actives have a fitted effect of over 60% in size
#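 Luciferase signal after 10 min detection reagent at ambient indicates Rab9 promoter upregulation; stably transfected Huh7 cells were treated 24 h with compound in DMSO at 37 °C, 5% CO2.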
# * hit, by the source's call; u = inconclusive; x = no result shown; [ ] = another dose, or the depositor's remark. An excerpt weighted towards active compounds, which were near 7.5% of everything screened. Calls follow the shape of the dose curve; as a rule, active = well fitted curve in the direction sought with a large enough effect; inconclusive = small, poorly fitted or top-dose-only effect, or another doubt; inactive = no such curve, though single readings can be large; an effect the other way counts as inactive or inconclusive. Potency is read from the fitted curve at half-maximal effect.
SMILES,ELG1 genotox,SMN2 splice enh,KinaseGlo FLuc,FLuc modulator,NPC1 promoter act,Rab9 prom act
CCOc1ccccc1NC(=O)CCS(=O)(=O)c1ccc2c(c1)oc(=O)n2C,x,x,x,-1%,x,x
CCOC(=O)C1CCN(C(c2ccc(OCC)cc2)c2c(O)cc(C)n(CCOC)c2=O)CC1 (stereo not given),x,x,x,-11%,x,x
Cc1cc(C)c2nc(N3CCC(C(=O)NCCCN4CC(C)CC(C)C4)CC3)sc2c1 (stereo not given),15%,-34%,0%,u,4%,26%
O=C(Nc1cccnc1)c1ccc(Cl)c(S(=O)(=O)N2CCCCC2)c1,-1%,x,x,2%,0%,-3%
O=[N+]([O-])c1cccc(-c2csc(N/N=C/c3cccc(O)c3)n2)c1,1%,10%,10%,u,2%,8%
CC(C)Cc1nnc(NC(=O)c2cc3c(s2)CCC3)s1,17%,x,x,u,3.5µM*,3.2µM*
COc1cc(-c2noc(-c3ccc(N(C)C)c([N+](=O)[O-])c3)n2)cc(OC)c1OC,x,x,x,15µM*,x,x
CSc1ccccc1OCc1cc(C(=O)N[C@H]2CCCCNC2=O)no1,u,x,x,11µM*,2.8µM*,3.5µM*
COc1ccccc1-c1ncnn1-c1sc2c(c1C#N)CCCCC2,x,-5%,x,1.5µM*,x,x
CCC(=O)NC(=S)Nc1ccc2oc(-c3ccc(OC)cc3)nc2c1,16µM*,7.9µM*,0%,-4%,2µM*,u
COc1cccc(CN2CCN(Cc3cccc4c3OCO4)CC2CCO)c1 (stereo not given),u,x,-5%,2.4µM*,0.4µM*,0.089µM*
COc1ccccc1NC(=O)CSc1oc(-c2cccs2)nc1S(=O)(=O)c1ccccc1,x,-2%,x,2%,x,x
CCOc1ccccc1NC(=O)c1ccc(NC(=O)c2ccco2)cc1,1%,-8%,9%,-3%,3%,-2%
O=C(/C=C/c1ccc2ccccc2c1)c1ccoc1,6%,-5%,-1%,0.54µM*,u,u
Cc1ccc(N2CCN(c3ccc(NC(=O)CCC(=O)O)cc3)CC2)cc1,2%,4%,-2%,-14%,3%,0%
O=C(/C=C/c1ccco1)c1cccnc1,-2%,x,x,-7%,2%,1%
NC(=O)N1CCN(C(=O)c2ccco2)CC1,-1%,14%,-6%,0%,1%,-2%
O=C(NCCn1ccc2ccccc21)c1ccc(Cl)cc1,x,13µM*,x,21µM*,x,x
Cc1ccc(SCC(=O)Nc2ccccc2C(=O)O)cc1,17%,u,0%,8.5µM*,u,u
Cc1cc(C)cc(NC(=O)N2CCC3(CC2)Oc2ccccc2C(=O)N3Cc2ccccc2F)c1,x,-11%,x,-11%,x,x
Cc1ccc(OC(=O)COc2ccccc2)c(-n2nc3ccccc3n2)c1,7.3µM*,20%,-2%,8.5µM*,3.5µM*,2µM*
CCC1=[N+](CC(=O)c2ccc(Br)cc2)CCn2c(C)ccc21,3%,x,x,-1%,1.4µM*,u
Cc1cc(C)nc(NC(=O)Nc2ccc3c(c2)OCO3)c1,u,2.5µM*,-2%,u,0.71µM*,0.56µM*
Cc1ccc(C(=O)c2coc3ccc(OCC(=O)O)cc23)cc1,3%,u,0%,21µM*,-2%,3%
N#C/C(=C\c1ccc(O)cc1)c1nc2ccccc2o1,u,x,x,11µM*,u,u
Cc1cccc(NC(=O)c2ccc(C(=O)Nc3cccc(C)c3)nc2)c1,-2%,-31%,-3%,-12%,11%,12%
O=C(CSc1ccc(-c2ccco2)nn1)Nc1ccc(F)cc1F,-13%,x,x,u,7%,1%
